26 compounds from PubChem BioAssay (NCI) can be followed below.

Compounds without any hit were thinned out: in the full panel of roughly 83,000, 20% have a hit.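 The test compound was applied at a single concentration to cells in 96-well plates for 48 hours, and percent growth was recorded.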 Unmarked numbers belong to inactive results. Activity calls are given as the source filed them. The calls were made as follows: active = growth percent below 10; inactive = the rest.

Assay in all cases: NCI-60 one-dose screen, 48 h (100 = growth as untreated, 0 = no growth, -100 = all killed)
Common to all, as to details: 10 µM unless noted

Assay [1] deals with SR leukemia.
Assay [2] relates to RPMI-8226 leukemia.
In assay [3] the test system is OVCAR-8 ovarian.
The subject of assay [4] is OVCAR-5 ovarian.
Assay [5] relates to OVCAR-4 ovarian.
Assay [6] deals with SK-OV-3 ovarian.
Assay [7] concerns IGROV1 ovarian.
Assay [8] deals with OVCAR-3 ovarian.
For assay [9], the system named is HS 578T breast.
Assay [10] has as its system NCI/ADR-RES ovarian.

With `COc1cc2oc(-c3cccc(C(=O)Nc4ccc(Br)cc4)c3)cc(=O)c2c(OC)c1OC`, the growth in assay [1] was 18.4%; in assay [2], 8.6% (active); in assay [3] it was 40.5%; in [4] it was 61%; in assay [5], 57.6%; in assay [6], 69.4%. Also, the growth was 52.3% in assay [7], 76% in assay [8], 65.2% in assay [9] and 45.7% in assay [10].

With `Cc1c(C(=O)NCCC(=O)NO)sc2ncnc(Nc3ccc(F)c(Cl)c3)c12`, the growth was 111% in assay [1]; 110% in [2]; 101% in assay [3]; 108% in [4]; 109% in assay [5]; 129% in assay [6]. Moreover, the growth is 106% in assay [7], 107% in [8], 103% in assay [9] and 101% in [10].

In the case of `O=C(Nc1cccc(C2=NCCN2)c1)c1ccc(-c2ccc(C(=O)Nc3cccc(C4=NCCN4)c3)cc2)cc1`, the growth was 72.4% in assay [1]; 24.8% in [2]; 80.7% in assay [3]; 88.5% in assay [4]; 96.6% in assay [5]; 111% in assay [6]. In addition, the growth in assay [7] was 88.7%; in [8], 121%; in assay [9], 97.6%; in assay [10], 104%.

In the case of `COc1cccc(C(=O)NNc2nc(Cl)nc(N3CCN(C(c4ccccc4)c4ccccc4)CC3)n2)c1`, the growth was -23.8% (active) in assay [1]; 88% in [2]; 71.1% in [3]; 97.3% in [4]; 72.2% in assay [5]; 96% in [6]. For the same compound, the growth was 2.85% (active) in assay [7], 10.5% in assay [8], 91.6% in assay [9] and 88% in assay [10].

Regarding `CCCCCCCCO/N=C\c1c2c(O)c3c(O)c(C)c4c(c3c1O)C(=O)C(C)(O/C=C\C(OC)C(C)C(OC(C)=O)C(C)C(O)C(C)C(O)C(C)/C=C\C=C(\C)C(=O)N2)O4` (stereo not given), the growth in assay [1] was 6.26% (active); in [2], 9.95% (active); in assay [3], 24%; in [4] it was 48.8%; in assay [5], 29.4%; in assay [6], 30.5%. Moreover, the growth was 23.4% in assay [7], 22.2% in assay [8], -2.52% (active) in assay [9] and 32.1% in assay [10].

As for `O=C(Cn1c(C(=O)c2ccccc2)nc2ccccc21)c1ccc(F)cc1`, the growth is 25.4% in [1]; 28.7% in assay [2]; 79.7% in [3]; 84.2% in assay [4]; 58.4% in [5]; 110% in assay [6]. Further, the growth in assay [7] is 41.1%; in assay [8], 67.2%; in assay [9], 56.2%; in assay [10] it was 16.1%.

Regarding `Cc1nc(N)nc(N[C@@H](C)c2nc3cccc(NCc4ccc(C(=O)NO)cc4)c3c(=O)n2-c2ccccc2)n1`, the growth in [1] was 33.3%; in [2] it was 17.2%; in assay [3] it was 70.3%; in assay [4], 90.5%; in assay [5], 92.2%; in assay [6], 86.7%. The growth in [7] was 69.5%; in assay [8] it was 85.9%; in assay [9], 72.1%; in assay [10], 103%.

As for `CCN(Cc1ccccc1)c1ccc(C=O)cc1`, the growth in assay [1] was 90.3%; in assay [2] it was 90.4%; in assay [3] it was 97.8%; in [4] it was 93.1%; in assay [5], 85.8%; in assay [6] it was 103%. For the same compound, the growth in assay [7] was 96.1%; in assay [8], 97.9%; in assay [9], 120%; in assay [10], 101%.

As for `CNCCOc1nc2c3cnccc3cc(-c3cc(OC)c(OC)c(OC)c3)c2c2ccncc12`, the growth in assay [1] was -18.2% (active); in [2], -32% (active); in assay [3] it was -37.3% (active); in [4] it was -9.07% (active); in [5], -2.03% (active); in assay [6] it was -33.9% (active). Moreover, the growth is -16.3% (active) in assay [7], 1.62% (active) in assay [8], -25.7% (active) in [9] and -27.9% (active) in [10].

For the compound `CCOC(=O)Nc1ccc(-c2ccc3c(c2)NC(=O)/C3=C\c2ccc[nH]2)cc1`, the growth in assay [1] is 19.3%; in assay [2], 100%; in assay [3] it was 105%; in [4], 72.8%; in [5] it was 45%; in [6] it was 91%. The growth in [7] is 94.1%; in [8] it was 106%; in [9] it was 106%; in [10], 102%.

`COc1cc(OC)cc(C(=O)C[n+]2cccc3cc[nH]c32)c1`: the growth was 116% in assay [1]; 106% in assay [2]; 103% in assay [3]; 98.9% in [4]; 99.3% in assay [5]; 104% in [6]. Further, the growth in assay [7] is 94.2%; in assay [8], 106%; in [9], 101%; in assay [10] it was 101%.

On to `COc1cc(NCCCCCNC(C)(C)C)c2ncccc2c1`, for which the growth was 113% in assay [1]; 7.94% (active) in assay [2]; 102% in [3]; 110% in [4]; 22.6% in assay [5]; 97% in assay [6]. For the same compound, the growth was 37.2% in assay [7], 81.2% in assay [8], 88.3% in assay [9] and 85.4% in assay [10].

On to `O=C(/C(=C/c1ccc([N+](=O)[O-])cc1)SCc1ccc(F)cc1)c1ccc(F)cc1`, for which the growth in assay [1] is 6.69% (active); in assay [2] it was -28.7% (active); in assay [3], 93.1%; in [4], 97.9%; in [5], 73.2%; in [6], 103%. Besides, the growth in assay [7] was 78%; in [8], 82.9%; in assay [9] it was 89.2%; in [10], 77.1%.

For `CCC(CC)NCC(C)(C)O`, the growth is 93.4% in assay [1]; 107% in [2]; 99% in assay [3]; 108% in [4]; 105% in [5]; 110% in [6]. The growth is 98% in [7], 119% in [8], 107% in assay [9] and 106% in [10].

Turning to `O=C(NCCc1ccccc1)Nc1ccc2cc3ccc(NC(=O)NCCc4ccccc4)cc3nc2c1`, the growth in [1] was -30.2% (active); in assay [2] it was 49.1%; in [3] it was 23.8%; in assay [4] it was 50.6%; in assay [5], 62.6%; in assay [6] it was 41.4%. Moreover, the growth was 48.2% in [7], 19.2% in assay [8], -26.2% (active) in [9] and 105% in [10].

With `COc1cc2c(=O)n(CCN)c3c4cc5c(cc4ccc3c2cc1OC)OCO5`, the growth in [1] was -26% (active); in [2], -41.7% (active); in assay [3] it was -49.9% (active); in [4], -76.9% (active); in assay [5], -76% (active); in [6] it was 16.6%. For the same compound, the growth in assay [7] was -75.6% (active); in assay [8] it was -79.3% (active); in assay [9], 25.8%; in [10] it was -37.3% (active).

Consider `CN1[C@@H]2CC[C@H]1/C(=C\c1ccccc1)C(=O)/C2=C/c1ccccc1`, for which the growth in assay [1] was 19.2%; in assay [2], 27%; in assay [3], -9.6% (active); in assay [4], 98.4%; in assay [5] it was 48.4%; in assay [6], 79.1%. The growth in [7] was 41.7%; in assay [8], 14.4%; in assay [9] it was 33.7%; in assay [10], 10.7%.

As to `O=C1c2c(c3c4cccc(F)c4[nH]c3c3ccc4ccccc4c23)C(=O)N1O`, the growth in [1] is 7.28% (active); in [2] it was 0.257% (active); in assay [3], 42.2%; in assay [4], 103%; in [5], 56.6%; in assay [6], 75.5%. Further, the growth in assay [7] is 35.2%; in assay [8], 36%; in assay [9] it was 62.1%; in [10] it was 64.2%.

Turning to `CC1(C)CC[C@]2(C(=O)O)CC[C@]3(C)C(=CC[C@@H]4[C@@]5(C)Cc6c([nH]c7ccccc67)C(C)(C)[C@@H]5CC[C@]43C)[C@@H]2C1`, the growth in assay [1] is 41.3%; in [2] it was 23.2%; in [3], 35%; in [4] it was 80.9%; in assay [5] it was 36.8%; in [6], 62.4%. Also, the growth was 58% in [7], 37.2% in assay [8], 75.2% in [9] and 34.2% in [10].

On to `CCOc1ccc(/C=N/Nc2cc(C)nc3ccc(Br)cc23)cc1`, for which the growth in assay [1] is 2.09% (active); in assay [2], 71.4%; in [3], 90.6%; in assay [4], 89.2%; in assay [5], 91.8%; in [6] it was 90.8%. Moreover, the growth in assay [7] is 96.2%; in [8], 105%; in [9], 101%; in assay [10], 81.8%.

Consider `NC(=NCCCOc1ccc(F)cc1)Nc1ccc(I)cc1`, for which the growth in assay [1] is 58%; in assay [2], 64.8%; in assay [3] it was 89.3%; in assay [4] it was 89.9%; in [5] it was 45.7%; in [6], 81.8%. In addition, the growth is 66.3% in assay [7], 80.5% in [8], 84.6% in assay [9] and 81.5% in [10].

With `COc1ccccc1NC(=O)C1CC(c2ccc(F)cc2)=NO1` (stereo not given), the growth in assay [1] is 101%; in assay [2] it was 97.1%; in assay [3] it was 98.1%; in [4] it was 108%; in assay [5], 102%; in assay [6] it was 112%. Moreover, the growth in assay [7] was 105%; in assay [8], 110%; in assay [9] it was 94.1%; in assay [10], 95.8%.

Take `O=S(=O)(NCCNc1nccc(-c2c(-c3cccc(O)c3)nc3occn23)n1)c1ccc(Cl)cc1`: the growth in assay [1] was 106%; in assay [2] it was 105%; in assay [3] it was 105%; in assay [4], 143%; in assay [5], 126%; in [6], 99.8%. The growth in assay [7] was 95%; in [8], 113%; in assay [9], 108%; in assay [10], 109%.

As to `Cc1ccc(C(=O)/C(=C\c2ccc([N+](=O)[O-])cc2)S(=O)Cc2ccc(Cl)cc2)cc1` (stereo not given), the growth was 6.07% (active) in assay [1]; -28.1% (active) in [2]; 25.6% in assay [3]; 45.8% in assay [4]; 58.9% in assay [5]; 106% in assay [6]. Also, the growth was 1.23% (active) in assay [7], 22.4% in [8], 36.9% in assay [9] and 30.5% in assay [10].

For the compound `O=C(/C=C(/C=C/c1csc2ccccc12)OB(F)F)/C=C/c1csc2ccccc12`, the growth in assay [1] was 3.63% (active); in [2] it was -12% (active); in assay [3], -9.55% (active); in assay [4] it was 60.6%; in [5], -0.888% (active); in assay [6], 100%. Further, the growth in [7] is 11.3%; in [8] it was -14.2% (active); in [9], 3.47% (active); in [10] it was 18.3%.

With `N#C/C(=C\c1ccc([N+](=O)[O-])s1)c1nc2cc(Cl)ccc2s1`, the growth in [1] was -0.613% (active); in assay [2] it was -13.4% (active); in assay [3] it was 3.27% (active); in assay [4], 63.6%; in assay [5], 13.4%; in assay [6], 65.1%. For the same compound, the growth in [7] was -16.2% (active); in [8], 20.9%; in [9], 77.6%; in [10], -5.71% (active).
